Among the data in PubChem BioAssay (EPA / NIEHS) are outcome and AC50 values, retold here.

Read-out in assay [1]: Tissue plasminogen activator (tPA), PLAT (gene 5327)
Put plainly: BSK_BE3C_tPA: BioMAP Diversity Plus: BE3C Assay for Tissue plasminogen activator (tPA) Biomarker Activity (AID 2283041).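 As to outcome: tPA level quantified by ELISA one day after compound addition.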 The conditions noted are these: primary human bronchial epithelial cells; actives raise or lower the signal. Put shortly: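 Using human lung primary bronchial epithelial cells, tPA was measured by ELISA 24 h after dosing; data fitted relative to DMSO.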

Read-out in assay [2]: Interleukin-8 (IL8), CXCL8 (gene 3576)
Put plainly: BSK_CASM3C_IL8: BioMAP Diversity Plus: CASM3C Assay for Interleukin-8 (IL8) Biomarker Activity (AID 2283042).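 Also: IL-8 protein level quantified by ELISA.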 The conditions noted are these: primary human coronary artery smooth muscle cells; actives raise or lower the signal.

Read-out in assay [3]: Human Leukocyte Antigen - DR isotype (HLADR), HLA-DRA (gene 3122)
Nature of the assay: BSK_CASM3C_HLADR: BioMAP Diversity Plus: CASM3C Assay for Human Leukocyte Antigen - DR isotype (HLADR) Biomarker Activity (AID 2283043).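 Also: cell-surface HLA-DR protein level quantified by ELISA.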 The conditions noted are these: primary human coronary artery smooth muscle cells; actives raise or lower the signal.

Read-out in assay [4]: Macrophage colony-stimulating factor (MCSF), CSF1 (gene 1435)
Nature of the assay: BSK_CASM3C_MCSF: BioMAP Diversity Plus: CASM3C Assay for Macrophage colony-stimulating factor (MCSF) Biomarker Activity (AID 2283044).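 Also: M-CSF protein amount quantified by ELISA after 24 h exposure.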 The conditions noted are these: primary human coronary artery smooth muscle cells; actives raise or lower the signal.

Read-out in assay [5]: Low-density lipoprotein receptor (LDLR), LDLR (gene 3949)
Nature of the assay: BSK_CASM3C_LDLR: BioMAP Diversity Plus: CASM3C Assay for Low-density lipoprotein receptor (LDLR) Biomarker Activity (AID 2283045).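 Also: LDLR protein level on the cell surface quantified by ELISA.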 The conditions noted are these: primary human coronary artery smooth muscle cells; actives raise or lower the signal.

Read-out in assay [6]: Monocyte Chemoattractant Protein-1 (MCP1), CCL2 (gene 6347)
Nature of the assay: BSK_CASM3C_MCP1: BioMAP Diversity Plus: CASM3C Assay for Monocyte Chemoattractant Protein-1 (MCP1) Biomarker Activity (AID 2283046).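 Also: MCP-1 level quantified by ELISA 24 h after dosing.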 The conditions noted are these: primary human coronary artery smooth muscle cells; actives raise or lower the signal.

The nature of assay [7]: BSK_CASM3C_Proliferation: Cell Proliferation Assessment in the BioMAP Diversity Plus: CASM3C Assay (AID 2283047).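 Also: sulforhodamine B total protein stain as relative cell number at 560 nm; sub-confluent cells exposed 48 h before staining; fitted both ways against DMSO so gain or loss of cell number.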 The conditions noted are these: primary human coronary artery smooth muscle cells.
Read-out in assay [8]: Monokine induced gamma interferon (MIG), CXCL9 (gene 4283)
Nature of the assay: BSK_CASM3C_MIG: BioMAP Diversity Plus: CASM3C Assay for Monokine induced gamma interferon (MIG) Biomarker Activity (AID 2283048).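 Also: MIG protein level measured by ELISA.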 The conditions noted are these: primary human coronary artery smooth muscle cells; actives raise or lower the signal.

Read-out in assay [9]: serum amyloid A (SAA), SAA1 (gene 6288)
Put plainly: BSK_CASM3C_SAA: BioMAP Diversity Plus: CASM3C Assay for serum amyloid A (SAA) Biomarker Activity (AID 2283049).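 Also: SAA protein level quantified by ELISA.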 The conditions noted are these: primary human coronary artery smooth muscle cells; actives raise or lower the signal.

The nature of assay [10]: BSK_CASM3C_SRB: Viability Assessment in the BioMAP Diversity Plus: CASM3C Assay (AID 2283050).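 Also: total protein by SRB staining as cytotoxicity measure in parallel cultures; cells exposed to compound for 24 h.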 The conditions noted are these: primary human coronary artery smooth muscle cells.
Read-out in assay [11]: Thrombomodulin, THBD (gene 7056)
Put plainly: BSK_CASM3C_Thrombomodulin: BioMAP Diversity Plus: CASM3C Assay for Thrombomodulin Biomarker Activity (AID 2283051).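 Also: thrombomodulin protein level measured by ELISA 24 h after dosing.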 The conditions noted are these: primary human coronary artery smooth muscle cells; actives raise or lower the signal.

Read-out in assay [12]: Tissue Factor, F3 (gene 2152)
Put plainly: BSK_CASM3C_TissueFactor: BioMAP Diversity Plus: CASM3C Assay for Tissue Factor Biomarker Activity (AID 2283052).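 Also: cell surface tissue factor protein level read by ELISA.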 The conditions noted are these: primary human coronary artery smooth muscle cells; actives raise or lower the signal.

Read-out in assay [13]: Interferon-gamma inducible Protein 10 (IP10), CXCL10 (gene 3627)
Nature of the assay: BSK_hDFCGF_IP10: BioMAP Diversity Plus: hDFCGF Assay for Interferon-gamma inducible Protein 10 (IP10) Biomarker Activity (AID 2283053). The conditions noted are these: primary human foreskin fibroblasts; actives raise or lower the signal. Put shortly:
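Chemical-treated human skin fibroblasts (primary) were sampled at 24 h for IP-10 by ELISA. Both increases and decreases relative to DMSO were scored.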

Read-out in assay [14]: Urokinase-type plasminogen activator receptor (uPAR), PLAUR (gene 5329)
Nature of the assay: BSK_CASM3C_uPAR: BioMAP Diversity Plus: CASM3C Assay for Urokinase-type plasminogen activator receptor (uPAR) Biomarker Activity (AID 2283054).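 Also: cell-surface uPAR protein level quantified by ELISA.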 The conditions noted are these: primary human coronary artery smooth muscle cells; actives raise or lower the signal.

Read-out in assay [15]: Vascular cell adhesion molecule 1 (VCAM1), VCAM1 (gene 7412)
Nature of the assay: BSK_CASM3C_VCAM1: BioMAP Diversity Plus: CASM3C Assay for Vascular cell adhesion molecule 1 (VCAM1) Biomarker Activity (AID 2283055).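 Also: VCAM-1 protein level quantified by ELISA on the cells.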 The conditions noted are these: primary human coronary artery smooth muscle cells; actives raise or lower the signal.

Read-out in assay [16]: Collagen III, COL3A1 (gene 1281)
Nature of the assay: BSK_hDFCGF_CollagenIII: BioMAP Diversity Plus: hDFCGF Assay for Collagen III Biomarker Activity (AID 2283056). The conditions noted are these: primary human foreskin fibroblasts; actives raise or lower the signal. Put shortly: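 Cells: human foreskin fibroblasts, primary. Dosing followed by 24 h incubation, then ELISA for collagen III. Both increases and decreases scored relative to DMSO.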

Read-out in assay [17]: Epidermal growth factor receptor (EGFR), EGFR (gene 1956)
Put plainly: BSK_hDFCGF_EGFR: BioMAP Diversity Plus: hDFCGF Assay for Epidermal growth factor receptor (EGFR) Biomarker Activity (AID 2283057). The conditions noted are these: primary human foreskin fibroblasts; actives raise or lower the signal. An outline of the steps: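 Cell-based multiplexed assay in primary human foreskin fibroblasts. EGFR is read by ELISA 24 h after treatment and compared with DMSO controls.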

Read-out in assay [18]: Interleukin-8 (IL8), CXCL8 (gene 3576)
Nature of the assay: BSK_hDFCGF_IL8: BioMAP Diversity Plus: hDFCGF Assay for Interleukin-8 (IL8) Biomarker Activity (AID 2283058). The conditions noted are these: primary human foreskin fibroblasts; actives raise or lower the signal. Put shortly: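 IL-8 levels from compound-treated primary human fibroblasts were read by ELISA at 24 h, with DMSO serving as baseline for bidirectional fitting.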

A short description of assay [19]: BSK_hDFCGF_Proliferation: Cell Proliferation Assessment in the BioMAP Diversity Plus: hDFCGF Assay (AID 2283059).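 Also: curves fitted for both rise and fall of signal versus DMSO baseline.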 The conditions noted are these: primary human foreskin fibroblasts. An outline of the steps: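 Sub-confluent human foreskin fibroblast cultures receive test chemical […]. Relative cell number is quantified by sulforhodamine B staining (0.1%, after 10% TCA fixation) at 560 nm, with bidirectional fitting referenced to DMSO.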

Read-out in assay [20]: Macrophage colony-stimulating factor (MCSF), CSF1 (gene 1435)
Nature of the assay: BSK_hDFCGF_MCSF: BioMAP Diversity Plus: hDFCGF Assay for Macrophage colony-stimulating factor (MCSF) Biomarker Activity (AID 2283060). The conditions noted are these: primary human foreskin fibroblasts; actives raise or lower the signal. Put shortly: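 M-CSF levels, determined by ELISA, are taken at 24 h after dosing human skin fibroblasts. Responses in either direction are fitted with DMSO serving as the baseline.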

Structures are written as SMILES. Values joined by “and” are separate entries in the source; they are usually repeats but may differ in a detail not shown here. Equal entries are not always repeated. More than one record can exist for a structure, and the calls need not agree. Active and inactive are the calls of the source. The calls were made as follows: active = hit-call score of the fitted dose curve at least 0.9, where 1 is the maximum; inactive = score below 0.9.

A word on the AC50: it is the concentration at which the activity in the assay is half-maximal.

On to `Clc1ccc(C(Cl)(Cl)Cl)cc1`, for which the result in assay [1], in assay [2], in assay [3], in assay [4], in assay [5] and in assay [6] was inactive. Further, the outcome in assay [7], in assay [8], in assay [9], in assay [10], in [11] and in assay [12] was inactive. Besides, the result in assay [13], in assay [14], in [15], in [16], in [17] and in assay [18] was inactive. Also, the result in assay [19] and in assay [20] was inactive.
Turning to `NS(=O)(=O)C(F)(F)C(F)(F)C(F)(F)C(F)(F)C(F)(F)C(F)(F)C(F)(F)C(F)(F)F`, the concentration at half-maximal activity (AC50) is 45.5 µM (active) and 37 µM (active) in assay [1]; 26.2 µM (active) and 46.2 µM (active) in assay [3]; 31.3 µM (active) and 49 µM (active) in [4]; 44.3 µM (active) in [5]; 30 µM (active) in assay [6]; 54.4 µM (active) and 50.9 µM (active) in assay [7]. Moreover, the AC50 in assay [8] is 39.8 µM (active); in assay [9] it was 46.8 µM (active); in [10], 31.8 µM (active) and 45.5 µM (active) and 49.3 µM (active); in [11] it was 26 µM (active) and 34.6 µM (active) and 37.3 µM (active); in assay [13] it was 20 µM (active) and 9.33 µM (active) and 8.26 µM (active); in assay [14] it was 46.6 µM (active) and 42.5 µM (active). Moreover, the AC50 in [15] was 11.4 µM (active) and 16.7 µM (active); in [16], 12.6 µM (active) and 10.8 µM (active) and 9.02 µM (active); in [18] it was 37.5 µM (active) and 22.2 µM (active) and 34 µM (active); in assay [19], 12.2 µM (active) and 18.3 µM (active) and 19.5 µM (active); in [20] it was 14.8 µM (active) and 8.52 µM (active) and 8.29 µM (active). In addition, the result in assay [1], in assay [2], in [3], in assay [4], in assay [5] and in assay [6] was inactive. The result in assay [7], in assay [8], in assay [9], in assay [12], in assay [14] and in [15] was inactive. Moreover, the result in assay [17] was inactive.
Consider `Oc1c(Cl)c(Cl)c(Cl)c(Cl)c1Cl`, for which the AC50 is 2.56 µM (active) and 7.59 µM (active) in [1]; 2.09 µM (active) in assay [2]; 20 µM (active) in assay [3]; 26.7 µM (active) in assay [7]; 29.6 µM (active) in [10]; 34.9 µM (active) in assay [12]. Also, the AC50 was 10.2 µM (active) and 13.1 µM (active) in [13]; 20 µM (active) in assay [14]; 20 µM (active) in assay [15]; 2.34 µM (active) and 2.57 µM (active) in assay [16]; 3.11 µM (active) and 8.24 µM (active) in assay [19]; 6.44 µM (active) in assay [20]. The result in assay [2], in assay [3], in assay [4], in assay [5], in [6] and in assay [7] was inactive. For the same compound, the result in assay [8], in assay [9], in assay [10], in assay [11], in [12] and in assay [14] was inactive. Besides, the result in [17], in assay [18] and in [20] was inactive.
For the compound `C=CC(N)=O`, the result in assay [1], in assay [2], in assay [3], in [4], in assay [5] and in [7] was inactive. Also, the result in [8], in assay [9], in [10], in [11], in [12] and in [13] was inactive. For the same compound, the result in assay [14], in assay [15], in assay [16], in [17], in assay [18] and in assay [19] was inactive. Further, the outcome in assay [20] was inactive. The AC50 in assay [6] was 0.887 µM (active).
Turning to `CCNc1nc(NC(C)C)nc(SC)n1`, the result in assay [1], in assay [2], in assay [3], in assay [4], in assay [5] and in [6] was inactive. Also, the result in assay [7], in assay [8], in assay [9], in [10], in [11] and in assay [12] was inactive. Besides, the outcome in assay [14], in [15], in assay [16], in [17], in assay [18] and in assay [19] was inactive. For the same compound, the outcome in [20] was inactive. The AC50 in assay [13] is 30.4 µM (active).
